Out of some 320,000 compounds screened, about 22,000 (6.9%) were called active. A call without a number means that no potency is given here. Roughly 27% stayed inconclusive and do not appear here. The sample holds actives, similar compounds and a random draw of the others, so the mix is not that of the screen. Calls come from the whole dose curve; as a rule, active = well fitted inhibition curve with a large enough effect; inconclusive = small, poorly fitted or top-dose-only effect, or another doubt; inactive = no such curve, though single readings can be large or run the other way.
Assay: Primary qHTS for delayed death inhibitors of the malarial parasite plastid, 96 hour incubation
Details: P. falciparum luciferase reporter growth; series mostly up to 28.7 µM
How it was run: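 Infected RBCs, 2% Hct / 0.05% parasitemia final; luciferase-reporter P. falciparum; cpd 96 h, 37 C, 5% CO2; luciferase detection reagent; luminescence.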
Potency is the fitted concentration of half-maximal effect.

Compound | Potency
Cc1nc(C(=O)NCc2ccccc2)sc1C1(C)CC(c2cccnc2)=NO1 (stereo not drawn) | inactive
COCCn1c(C)cc(C(=O)COC(=O)CNC(=O)c2ccco2)c1C | inactive
Cc1ccc(S(=O)(=O)N(C)C)cc1NC(=O)C(C)OC(=O)c1ccc2ccccc2n1 (stereo not drawn) | inactive
COc1ccccc1OC(=O)c1ccc(C)c(S(=O)(=O)N2CCOCC2)c1 | inactive
Cc1cccc(-n2nc3c(c2NC(=O)c2cc4ccccc4o2)CS(=O)(=O)C3)c1 | inactive
COc1ccc(CNC(=O)CN(C(=O)c2csnn2)c2cnc3ccccc3c2)cc1 | inactive
CC(C)(C)c1ccc(CN2C(=O)CN=C(c3ccccc3)c3ccccc32)cc1 | 1.31 µM (active)
O=c1c2cc(Br)ccc2nc(-c2cccc(Cl)c2)n1O | inactive
Cc1cccc(Nc2nc3c(S(=O)(=O)c4ccccc4)nnn3c3ccccc23)c1C | 0.465 µM (active)
CCOC(=O)C1=C(C)NC(=O)N(C(C)=O)C1c1ccc(Cl)cc1 (stereo not drawn) | 4.15 µM (active)
Cc1ccc(S(=O)(=O)N2CCOCC2)cc1NC(=O)CSc1nnc(N)s1 | inactive
COc1ccc(CN2CCNC(=O)C2CC(=O)NCc2cn[nH]c2-c2ccccc2)c(F)c1 (stereo not drawn) | inactive
C/C(=N\OCC(=O)O)c1ccc(Cl)cc1 | inactive
COc1cc(C(=O)NCC(=O)N2CC=C(c3ccccc3)CC2)cc(OC)c1OC | inactive
COc1ccc(C2OC(=O)CC2C(=O)NC(C)C)cc1 (stereo not drawn) | 0.586 µM (active)
CCOC(=O)CCc1c(C)c2ccc(OCc3nn[nH]n3)c(C)c2oc1=O | inactive
COC(=O)c1ccc(CSc2nnc(NC(C)C)s2)cc1 | inactive

Compound | Potency
O=C(CCC(=O)c1cccs1)NC1CCCCCC1 | inactive
COc1ccc(SCCN2CCN(CC(C)C)CCC2=O)cc1 | inactive
CC(=O)N1CCN(CC(c2ccccc2)c2ccccc2)CC1 | inactive
CN(C(=O)C1CCN(c2ncnc3c2nc2n3CCCCC2)CC1)C1CCCCC1 | inactive
O=C(Cc1c[nH]c2ccccc12)OCCOC(=O)Cc1c[nH]c2ccccc12 | 5.22 µM (active)
COCCOC(=O)C1=C(C)N=c2s/c(=C\c3cccs3)c(=O)n2C1c1cccs1 (stereo not drawn) | 8.28 µM (active)
COc1ccc(NS(=O)(=O)c2ccc(NC(C)=O)cc2)cc1OC | inactive
CCOC(=O)C1=C(c2ccccc2)NC(=S)NC1c1ccc(Cl)cc1 (stereo not drawn) | inactive
O=C(CN1C(=O)NC2(CCCCC2)C1=O)NCCc1c[nH]c2ccccc12 | inactive
COc1ccc(CCNS(=O)(=O)c2cc3c(cc2C)NC(=O)CO3)cc1OC | inactive
COc1ccc(Cn2c(-c3ccc(Cl)cc3)c[n+]3ccccc23)cc1 | 0.117 µM (active)
CCOC(=O)C1(Cc2cccc(OC)c2)CCN(Cc2csc(C(C)=O)c2)CC1 | inactive
C=CCN1C(=O)c2ccc(C(=O)N3CCC(C(=O)OCC)CC3)cc2C1=O | inactive
CCOC(=O)c1cnc(-n2nc(C)cc2C)nc1-n1nc(C)cc1C | inactive
CN(CC(=O)Nc1cccc(F)c1)C(=O)C1CSC2(C)CCC(=O)N12 (stereo not drawn) | inactive
COc1ccccc1/C=C/C(=O)NC1CC2CCC1C2 (stereo not drawn) | inactive
